Source: PubChem BioAssay
In the library only some 2.9% were active in any assay of this set; here they are far more common.
Exocytosis inh: LAMP-1 surface exposure blockers, TALL-104 cells – cell-based, flow cytometry, MLPCN library, primary screen; TALL-104 LAMP-1 surface exposure; cells stimulated with thapsigargin and PMA; inhibition, % at 10 µM; 360,000 compounds, 0.66% hits;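 active means inhibition above about 55%, limit read from the data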
PP1 inh: PP1-alpha phosphatase inhibitors, primary screen, counter-screen for PP5 inhibitor project, biochemical, fluorescence, OMFP substrate, single point; inhibition, % at 6.7 µM; Serine/threonine-protein phosphatase PP1-alpha catalytic subunit (Homo sapiens), P62136; purified PP1alpha; 320,000 compounds, 0.9% hits;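 active means inhibition above the mean inhibition of all tested compounds plus 3 SD, computed separately for each screening campaign, cut at about 15% in these data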
Target sequence (P62136 whole entry, looked up): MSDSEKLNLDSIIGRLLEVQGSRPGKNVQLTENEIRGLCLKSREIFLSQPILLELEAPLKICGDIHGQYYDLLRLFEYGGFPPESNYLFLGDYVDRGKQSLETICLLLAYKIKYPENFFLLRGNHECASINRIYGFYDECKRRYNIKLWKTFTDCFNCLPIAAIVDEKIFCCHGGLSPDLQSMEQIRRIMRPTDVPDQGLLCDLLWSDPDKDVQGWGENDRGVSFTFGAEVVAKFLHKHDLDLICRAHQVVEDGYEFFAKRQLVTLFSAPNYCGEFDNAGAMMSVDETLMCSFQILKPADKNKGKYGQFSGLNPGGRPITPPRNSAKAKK
Beta2AR agonist: beta2AR agonists driving receptor internalization, primary screen, cell-based, FAP fluorogen, flow cytometry. Am2.2-beta2AR cells. response, % (concentration not given with the values). 340,000 compounds, 0.43% hits. AID 504454, 2011;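 active means response above a set limit, near 3 SD of response in nonfluorescent compounds, cut at about 42% in these data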
Target sequence (P07550 whole entry, looked up): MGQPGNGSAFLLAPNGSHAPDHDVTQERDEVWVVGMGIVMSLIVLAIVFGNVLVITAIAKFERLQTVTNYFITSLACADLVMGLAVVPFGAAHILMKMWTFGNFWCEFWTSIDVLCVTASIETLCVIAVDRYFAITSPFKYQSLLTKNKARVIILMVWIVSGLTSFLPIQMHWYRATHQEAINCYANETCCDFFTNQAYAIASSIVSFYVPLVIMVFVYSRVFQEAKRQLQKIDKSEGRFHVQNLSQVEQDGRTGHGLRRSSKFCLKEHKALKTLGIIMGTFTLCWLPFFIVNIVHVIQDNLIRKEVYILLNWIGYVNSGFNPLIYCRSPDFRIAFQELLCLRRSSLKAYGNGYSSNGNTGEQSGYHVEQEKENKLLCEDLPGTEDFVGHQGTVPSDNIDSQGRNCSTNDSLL
NadD inh: inhibitors of S. aureus NadD, primary screen, biochemical, colorimetric, uHTS. Nicotinate-nucleotide adenylyltransferase NadD (Staphylococcus aureus N315). purified NadD enzyme, colorimetric absorbance read-out. inhibition, % at 20 µM. 360,000 compounds, 0.78% hits. AID 602399, 2012; in the data active means inhibition above about 26%
GRK2 inh: compounds blocking aptamer binding on GRK2 – biochemical, human GRK2, bead flow cytometry, HTS, primary screen; 330,000 compounds, 0.59% hits; FAM-aptamer displacement from GRK2; Beta-adrenergic receptor kinase 1 (Homo sapiens), P25098; inhibition of aptamer binding, % at 10 µM;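 active means inhibition of aptamer binding above 40%, roughly 3 SD of noise, on plates passing a quality check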;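 further: median bead fluorescence of bound FAM aptamer so fluorescent compounds give negative values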
GRK2 inh confirm: GRK2 aptamer-displacing inhibitors, retest, confirmation, biochemical, cherry pick 1, bead flow cytometry. shares compounds with GRK2 inh. bead-bound GRK2, FAM-aptamer displacement. aptamer displacement, % at 10 µM. 2,000 compounds, 4% hits. AID 504451, 2011;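 active means aptamer displacement above 40%, near three times the noise of non-fluorescent compounds, on plates passing quality checks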;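 further: negative values mostly reflect intrinsic compound fluorescence rather than true enhancement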
Aptamer quench: fluorescent aptamer quenching in GRK2 counter-screen dose response. shares compounds with GRK2 inh. Fluorescent RNA aptamer beads, flow cytometry; hits give high values. fluorescence change (kMESF span), kMESF (no concentration beside the values). 110 tested, under 10 active;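 active means compounds whose bead fluorescence drops by more than 37 kMESF across the dose range, marking them as dye quenchers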
FAM quench CP1: quenches fluorescent RNA aptamer, GRK2 hit artifact | Carboxyfluorescein RNA aptamer on beads, flow cytometry quenching; hits give low values | 2,000 tested, under 10 active | fluorescence response (% of DMSO), % at 10 µM | shares compounds with GRK2 inh;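 active means compounds that quench the bead-bound fluorescent RNA probe, cutting fluorescence to under half of the solvent control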;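 further: counterscreen run without GRK2 so only probe quenching by compound is measured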
GRK2 CP2: GRK2 aptamer-displacing inhibitors, hit retest, confirmation, biochemical, cherry pick 2, bead flow cytometry | shares compounds with GRK2 inh | 360 tested, under 10 active | inhibition of aptamer binding, % at 10 µM | AID 504782, 2011 | bead-bound GRK2, FAM-aptamer displacement;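 active means inhibition of aptamer binding above 40%, about triple the noise seen with nonglowing compounds, on plates passing quality control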;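 further: negative values mostly come from compounds that fluoresce themselves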
FAM quench CP2: aptamer fluorescence quenching in GRK2 counter-screen; shares compounds with GRK2 inh; carboxyfluorescein RNA aptamer beads, flow cytometry quenching; hits give low values; fluorescence response vs DMSO, % at 10 µM; 360 tested, under 10 active;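 active means response vs DMSO under 50%, meaning signal dropped by over half, treated as fluorescence quencher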;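 further: labelled aptamer on streptavidin beads without GRK2 as a quench counter-screen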
FAM quench DR: quenchers of FAM-labeled RNA aptamer fluorescence, dose response, artefact control for GRK2 aptamer binding project, biochemical, powder set 1, flow cytometry | shares compounds with GRK2 inh | Bead-bound FAM RNA aptamer fluorescence quenching; hits give low values | fluorescence ratio to DMSO, % at 11.1 µM | 35 tested, under 10 active | AID 588496, 2011;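 active means compounds that dim the fluorescent label, raw bead signal shifting by over 33 units between lowest and highest dose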
Large screens that a line does not name were inactive (follow-up assays come after a bar, where shown).

Cc1ccc(CNC(=O)C2CCCN(Cc3cnn(-c4ccccc4)c3-n3cccc3)C2)cc1 (centres undefined)	none | GRK2 inh confirm inactive | FAM quench CP1 inactive
CN1CCC(N(C)C(=O)/C(C#N)=C/c2ccc(OC(F)F)cc2)CC1	none (no result: PP1 inh, GRK2 inh)
CCOCCCNC(=S)N1CCN(c2nc(-c3ccccc3)cs2)CC1	none
Cn1c(SCC(=O)NCc2ccco2)nnc1-c1cccs1	GRK2 inh 86.0 | GRK2 inh confirm inactive | FAM quench CP1 inactive
CCNc1nc(NCC)nc(OCC(=O)O)n1	none
O=C(NCc1ccc(F)cc1)c1cccc2c1C(=O)c1ccc(N3CCOCC3)cc1S2(=O)=O	none
CCOC(=O)C(C)N1C(=O)S/C(=C\c2ccc(-c3ccccc3C(=O)O)o2)C1=O (centres undefined)	GRK2 inh 84 | GRK2 inh confirm 71 | Aptamer quench inactive | FAM quench CP1 inactive
O=C(/C=C/c1ccco1)NC(=S)Nc1ccccc1	none
O=C(NC(CC1CCCCC1)C(=O)O)c1ccccc1 (centres undefined)	GRK2 inh 99.0 | GRK2 inh confirm inactive | FAM quench CP1 inactive
COc1cccc(C(=O)Nc2cccc(-c3ccc(N4CCOCC4)nn3)c2)c1OC	none | GRK2 inh confirm inactive | FAM quench CP1 inactive
CC1(C(=O)NCc2ccccc2)CCC(=O)N1CCCn1ccnc1 (centres undefined)	none (no result: PP1 inh, Beta2AR agonist, GRK2 inh)
Cc1nc2c(ccc3c2ccc2nc(C)sc23)s1	none (no result: Exocytosis inh, Beta2AR agonist, NadD inh) | GRK2 CP2 inactive | FAM quench CP2 inactive
CN1CCN(c2ccc(-c3cccc(NC(=O)COc4ccc(Cl)cc4)c3)nn2)CC1	none | GRK2 inh confirm inactive | FAM quench CP1 inactive
Cc1cccc(C)c1NC(=O)c1nc(S(=O)(=O)Cc2ccccc2)ncc1Cl	none
CN(CC(=O)Nc1c(Cl)cccc1Cl)C(=O)CCc1nc2sc3c(c2c(=O)[nH]1)CCCC3	none | GRK2 inh confirm inactive | FAM quench CP1 inactive
NC(CO)C(O)c1ccc([N+](=O)[O-])cc1 (centres undefined)	GRK2 inh 98.0 | GRK2 inh confirm inactive | FAM quench CP1 inactive
CCOC(=O)c1c(NC(=O)CSc2nc3ccccc3o2)sc(C(C)=O)c1C	GRK2 inh 51 | GRK2 inh confirm inactive | FAM quench CP1 inactive
O=C(CCN1C(=O)/C(=C/c2ccc(Cl)cc2)SC1=S)Nc1cccc(C(=O)O)c1	none
CC(c1nnc(SCC(=O)Nc2cccnc2Cl)n1Cc1ccccc1)N(C)C (centres undefined)	GRK2 inh 99 | GRK2 inh confirm inactive | FAM quench CP1 inactive
CCc1ccc(NC(=S)NC(=O)CC(C)C)cc1	GRK2 inh 69 | GRK2 inh confirm inactive | FAM quench CP1 inactive
O=C(O)CN1C(=O)SC(Nc2ccccc2C(=O)O)C1=O (centres undefined)	none
O=C(C1CCN(S(=O)(=O)N2CCC3(CC2)OCCO3)CC1)N1CCc2ccccc2C1	none
O=C(O)CC(C(=O)O)N1C(=O)/C(=C/c2ccc(-c3nc4ccccc4s3)o2)SC1=S (centres undefined)	GRK2 inh 44.0 | GRK2 inh confirm inactive | FAM quench CP1 inactive
O=C(CCc1nc2ccccc2c(=O)[nH]1)Nc1nc(-c2cccs2)cs1	none
COc1cccc(C(=O)OCC(=O)NCC2CCCO2)c1 (centres undefined)	none (no result: PP1 inh)
CCOc1ccc(CCN2C(=O)C(=O)N([C@@H](CC(C)C)CN3CCC[C@@H]3CN3C(=O)C(=O)NC[C@@H]3Cc3ccccc3)C[C@@H]2Cc2ccc(O)cc2)cc1	none (no result: PP1 inh, GRK2 inh)
Cc1ccc(-c2nn(-c3ccccc3)cc2/C=C/C(=O)OCC(=O)NC2CC2)o1	GRK2 inh 78 | GRK2 inh confirm inactive | FAM quench CP1 inactive
Cc1nc(NC(=O)C2CC2)sc1C(=O)Nc1ccccc1	none
COc1ccc(C(=O)Nc2cc(-c3nn4c(C)nnc4s3)ccc2C)cc1	none
O=C(C[C@H]1C[C@H](C(=O)N2CCCCC2)[C@@]2(CCc3ccccc3)c3[nH]c4ccc(Cl)cc4c3CCN2C1=O)NCCN1CCOCC1	none (no result: PP1 inh)
CCOC(=O)c1c(C)n(C)c2cc(Br)c(O)c(O)c12	none
O=C(CNCc1ccccc1Cl)Nc1cc(S(=O)(=O)N2CCOCC2)ccc1Cl	none (no result: PP1 inh)
COc1ccc(S(=O)(=O)Nc2ccccc2)cc1	none
CCCCC(=O)Nc1ccc(C(=O)NNC(=O)c2ccco2)cc1	GRK2 inh 65 | GRK2 inh confirm inactive | FAM quench CP1 inactive
COc1ccc(C(=O)N2CCN(c3nc4cc(C)cc(C)c4cc3C#N)CC2)cc1	none (no result: PP1 inh, Beta2AR agonist, GRK2 inh)
CC(NC(=O)COc1ccc(Oc2ccccc2)cc1)C(=O)O (centres undefined)	GRK2 inh 52 | GRK2 inh confirm inactive | FAM quench CP1 inactive
CSCC[C@@H](CO)NC(=O)[C@H]1O[C@@H](n2ccc(=O)[nH]c2=O)[C@H](O)[C@@H]1O	none (no result: PP1 inh, Beta2AR agonist, GRK2 inh)
COCCN1C[C@@H](CO)O[C@@H](n2cnc3c(NCc4ccncc4)ncnc32)C1	none (no result: PP1 inh, Beta2AR agonist, GRK2 inh)
CC(=O)NCCC(=O)Nc1nc2c(ccc3ccccc32)s1	none | GRK2 CP2 inactive | FAM quench CP2 inactive
Cc1ccc(C)c(N2N=C(C(=O)N(CC(C)C)c3c(N)n(Cc4ccccc4)c(=O)[nH]c3=O)CCC2=O)c1	none | GRK2 inh confirm inactive | FAM quench CP1 inactive
C=CCN1C(=O)C(=O)N(CC(=O)NCC(=O)Nc2ccc(F)c(F)c2F)C1=O	none (no result: PP1 inh)
CN(CC(=O)Nc1ccc(Cl)c(C(F)(F)F)c1)C(=O)c1ccccc1SCC(=O)N1CCCC1	none (no result: PP1 inh, GRK2 inh)
CCC(CC)c1ncc[nH]1	none
